IL-1B inflam inh: qHTS for Inhibitors of Inflammasome Signaling: IL-1-beta AlphaLISA Primary Screen; THP-1 LPS/ATP IL-1B secretion, AlphaLISA, 16 h; active compounds read low; activity change, % at 57.5 µM; actives 4.7% (n = 360,000); AID 743279, 2014; in the data active = activity change below about -50%; inconclusive = mostly about -30% to -49%; note: % is set by controls: 0 for no effect and ±100 for the full control effect
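THP-1 cells pretreated 1 hr with compounds (up to 57.5 uM final), then stimulated with LPS (250 ng/mL final) plus ATP (1.25 mM final); secreted IL-1B measured by AlphaLISA after 16 hr, decreased signal indicating inhibition.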
SW480 rerep: A quantitative high throughput screen for small molecules that induce DNA re-replication in SW480 colon adenocarcinoma cells; Potency, µM (series often up to 46.1 µM), inactives show top-dose re-replication activation, usual class: activators; actives 1.8% (n = 340,000); SW480 DNA re-replication, Hoechst DNA content imaging, 48 h; AID 624297, 2012; note: potency is the fitted concentration of half-maximal effect; % of control where 0% means no effect; nearly all actives have a fitted effect of over 55% in size
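250 cells/well; 23 nL cpd via pin tool; 48 hr, 37 C, 5% CO2; Hoechst 40 min; imager read of total nuclear intensity, ex 405/em 500-530 nm.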
DT40 TDP1 CPT: qHTS for Inhibitors of human tyrosyl-DNA phosphodiesterase 1 (TDP1): qHTS in cells in presence of CPT. chicken DT40 Tdp1-/-;hTDP1 cells + 20 nM CPT, ATP luminescence, 48 h. Potency, µM (highest dose often 46.2 µM), for the others: at the highest dose activity change, negative = growth inhibition, hits mostly inhibitors. actives 12% (n = 420,000); note: potency is the fitted concentration of half-maximal effect; % is set by controls: 0 for no effect and ±100 for the full control effect; nearly all actives have a fitted effect of over 55% in size
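Chicken DT40 Tdp1-/- cells stably complemented with human TDP1 were seeded at 400 cells/well in medium containing 20 nM camptothecin, exposed to pin-transferred compounds, and grown at 37 °C for at least 48 hr. Viability was read as ATP luminescence.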
Chronic BCR inh: qHTS Assay to Find Inhibitors of Chronic Active B-Cell Receptor Signaling. ABC-DLBCL IkBa-CBG/CBR reporter, luminescence ratio, 4 h. Potency, µM (series often up to 46.1 µM), for the others: at the top dose activity change, negative = inhibition, actives largely listed as inhibitors. actives 0.05% (n = 340,000). AID 493014, 2011; active = well fitted inhibition curve with a large enough effect in the signal ratio, with a control signal flat, not every such curve was filed as active; inconclusive = small, poorly fitted or top-dose-only effect, or effect the other way, or a change in a side signal; the % refers to the signal ratio;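 note: potency is the fitted concentration of half-maximal effect; plate controls were basal doxycycline-induced cells for no effect and cells given 10 µM MG132 for full effect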
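Doxycycline induced both beetle luciferases in TMD8 lymphoma cells; IKK-driven degradation limits the IkappaBalpha-fused green signal, while red luminescence normalises for cell number and nonspecific effects. Compounds tested up to 46 uM, 4 hrs.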
DT40 TDP1 no CPT: qHTS for Inhibitors of human tyrosyl-DNA phosphodiesterase 1 (TDP1): qHTS in cells in absence of CPT; DT40 Tdp1-/- hTDP1 cells, no CPT, ATP luminescence, 48 h; AID 686978, 2013; Potency, µM (series often up to 46.2 µM), inactives show at the top dose activity change, negative = growth inhibition, usual class: inhibitors; actives 15% (n = 420,000); note: potency is the fitted concentration of half-maximal effect; % is set by controls: 0 for no effect and ±100 for the full control effect; nearly all actives have a fitted effect of over 55% in size
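Cells were dispensed at 400 per well, compounds added by pin tool, plates incubated ≥48 hr at 37 °C, then CellTiter-Glo added for 30 min at room temperature before luminescence reading. Line: DT40 Tdp1-/- complemented with hTDP1; camptothecin omitted.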
MCF10A rereplic: A quantitative high throughput screen for small molecules that induce DNA re-replication in MCF 10a normal breast cells. MCF 10A DNA re-replication, Hoechst nuclear intensity, 48 h. Potency, µM (top dose mostly 46.1 µM), for inactives: top-dose activity, positive = re-replication, most hits filed as activators. actives 2.9% (n = 350,000); note: potency is the fitted concentration of half-maximal effect; % of control where 0% means no effect; nearly all actives have a fitted effect of over 50% in size
An asterisk follows results filed as active; ? = inconclusive; / = no result given; [ ] = remark or other dose. An excerpt weighted towards active compounds, which were near 19% of everything screened. Unless noted, calls come from the whole dose curve; as a rule, active = well fitted curve in the direction sought with a large enough effect; inconclusive = small, poorly fitted or top-dose-only effect, or another doubt; inactive = no such curve, though single readings can be large; an effect the other way counts as inactive or inconclusive.

SMILES	IL-1B inflam inh	SW480 rerep	DT40 TDP1 CPT	Chronic BCR inh	DT40 TDP1 no CPT	MCF10A rereplic
c1ccc(-c2nc(NCc3ccco3)c3oc4ccccc4c3n2)cc1	15	3%	-2%	?	-24%	16µM*
CCOC(=O)c1c(C)n(-c2ccccc2)c2ccc(OC(=O)c3cccc(OC)c3OC)cc12	/	/	-18%	/	-26%	/
COc1ccccc1-c1ccc(SCc2cccc(F)c2)nn1	14	2%	?	?	?	?
O=C(COc1ccc(-c2nnc(N3CCCCC3)c3ccccc23)cc1)N1CCCCC1	-17	10%	?	4%	16µM*	?
C[C@@H](NC(=O)c1[nH]cnc1C(=O)Nc1ccccc1)c1ccccc1	-18	-31%[9.22 µM]	?	?	?	?
CC(=O)c1ccc(C(=O)N(Cc2cccnc2)c2nc3c(C)c(C)ccc3s2)cc1	/	/	23µM*	?	16µM*	/
Cc1c(N=N/C(C(=O)Nc2ccccc2)=C(/O)c2ccccc2)c(=O)n(-c2ccccc2)n1C	-1	6.5µM*	?	?	21µM*	-18%
Cc1ccc(C(=O)COC(=O)CN2C(=O)C3C4CC(C(Br)C4Br)C3C2=O)cc1 (configuration not stated)	-5	7%	-13%	0%	-15%	-1%
COc1ccc(-c2cc3nc(C)cc(N4CCN(C(=O)c5cccnc5)CC4)n3n2)cc1	-19	/	?	/	23µM*	/
CCC(CC)C(=O)c1c[nH]c(C(=O)NN)c1	27	?	-8%	22µM*	7%	10µM*
COc1ccccc1C(=O)c1nc2ccccc2n1C	10	?	-16%	-1%	8%	-1%
CCn1c2ccccc2c2nnc(NN)nc21	32	?	?	?	?	24%
CSCCC(NS(=O)(=O)c1ccc2c(c1)oc(=O)n2C)C(=O)NCc1ccc(F)cc1 (configuration not stated)	/	/	-5%	/	-4%	/
CC1=C(C(=O)Nc2ccccc2C(F)(F)F)C(c2ccc(C)s2)NC(=S)N1 (configuration not stated)	-30	1%	4%	-14%	?	3%
COc1ccc(NC(=O)NC2CCCc3ccccc32)c(OC)c1 (configuration not stated)	-18	5%	?	0%	-26%	3%
CCn1c(=O)[nH]c2cc(C(=O)Nc3cc(C)cc(C)c3)ccc2c1=O	-6	-2%	-17%	11%	?	?
Cc1nc(SCC(=O)N2CCCc3ccccc32)c2oc3ccccc3c2n1	-8	16µM*	16µM*	0%	?	?
COC(=O)C1=C(N)N(c2ccccc2C(F)(F)F)C2=C(C(=O)CCC2)C1c1ccc2c(c1)OCO2 (configuration not stated)	-5	-2%	23µM*	1%	?	-5%
NC1(C(=O)O)CSSC1	-77*	?	-118%	/	7.3µM*	10µM*
Cc1noc(C)c1C(=O)N1CCC1(C)C(=O)NS(=O)(=O)c1cccc(F)c1 (configuration not stated)	-17	/	8%	/	2%	/
CCOC(=O)c1c(C)n(CC(O)CN(C)C)c2cc(Br)c(OC)cc12 (configuration not stated)	-79*	?	22%	-1%	?	10%
O=C(NNC(=O)c1cccc2ccccc12)c1ccc(Cl)cc1	-13	-9%	2%	/	?	-1%
Cn1c(-c2ccc3c(c2)OCO3)cnc1NCc1ccccc1	-10	?	21µM*	-19%	?	26µM*
CCOc1cccc2sc(N(CCN(C)C)C(=O)c3ccc(Br)s3)nc12	-10	-3%	6%	-2%	-15%	10%
O=C(c1cnc2n(c1=O)CCS2)N1CCN(C(c2ccccc2)c2ccc(Cl)cc2)CC1 (configuration not stated)	-21	-3%	12µM*	-2%	21µM*	15%
SMILES	IL-1B inflam inh	SW480 rerep	DT40 TDP1 CPT	Chronic BCR inh	DT40 TDP1 no CPT	MCF10A rereplic
CNC(C)C#Cc1ccc2oc3cccc(OC)c3c(=O)c2c1 (configuration not stated)	0	3%	?	?	?	1%
COc1ccc(NC(=O)CN2C(=O)c3ccccc3S2(=O)=O)cc1OC	-83*	-3%	1%	2%	1%	-28%
Cc1cccc2cc(CN(CC3CCCO3)C(=O)c3cccc(F)c3)c(N(C)C)nc12 (configuration not stated)	/	/	3%[9.04 µM]	/	-5%	/
CCOc1ccccc1OCC(=O)Nc1nnc(C)s1	-58*	-2%	-5%	?	-10%	?
Cc1ccc2nc(NC(=O)c3cc(-c4ccco4)nc4ccccc34)sc2c1	-6	15%	?	5%	?	16µM*
Cc1ccc2oc3c(c(=O)c2c1)C1(C(=O)N(C)c2ccccc21)N(CCCO)C3=O (configuration not stated)	/	/	-11%	/	-1%	/
O=C(NCC(c1cccnc1)N1CCN(c2ccccc2F)CC1)C1CCCCC1 (configuration not stated)	7	-7%	?	8%	10µM*	-30%
CCN(CC)S(=O)(=O)c1ccc(C(=O)NCC(=O)NCc2ccc3c(c2)OCO3)cc1	5	/	-1%	/	-23%	/
COc1ccc(-c2csc(NC(=O)C3COc4ccccc4O3)n2)cc1OC (configuration not stated)	?	-1%	16µM*	?	13µM*	?
O=S(=O)(c1ccccc1)N1CCN(c2nnc(-c3ccccc3)c3ccccc23)CC1	3	4%	18µM*	1%	15µM*	-4%
O=C(NC1CCCCCCC1)c1cnccn1	6	-10%	9%	0%	-18%	0%
CCCCN(C)CCN1C(=O)C2C(C(=O)Nc3ccc(Cl)cc3)C3C=CC2(O3)C1C(=O)NC1CCCCC1 (configuration not stated)	-60*	12%	9%	4%	-16%	?
Cc1nc2cc(Cl)c(Cl)cc2n1-c1ccccn1	17	0%	-12%	-3%	-26%	-9%
CCn1cc(C(=O)NCCCN(CC(C)C)CC(C)C)c(=O)c2cc(S(=O)(=O)N3CCOCC3)ccc21	-16	4%	-2%	2%	12%	-2%
